# Reference: article PMC4336329 (PLoS ONE, 2015)
# The campaign covered roughly 310,000 compounds. About 14,000 (4.5%) showed an effect of 50% or more. The effect is printed as a negative number. For the sample, strong results were picked, then their nearest neighbours and some compounds at random.
# Target: human ether-à-go-go-related gene (hERG) potassium channel (human, UniProt Q12809)
# Test: primary screen, population patch clamp on CHO cells stably expressing hERG; higher = less effect of the substance
# 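Note: peak tail current of the secondary pulse compared with the same well before compound.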
# Chain of human ether-à-go-go-related gene (hERG) potassium channel (Q12809 whole entry, looked up): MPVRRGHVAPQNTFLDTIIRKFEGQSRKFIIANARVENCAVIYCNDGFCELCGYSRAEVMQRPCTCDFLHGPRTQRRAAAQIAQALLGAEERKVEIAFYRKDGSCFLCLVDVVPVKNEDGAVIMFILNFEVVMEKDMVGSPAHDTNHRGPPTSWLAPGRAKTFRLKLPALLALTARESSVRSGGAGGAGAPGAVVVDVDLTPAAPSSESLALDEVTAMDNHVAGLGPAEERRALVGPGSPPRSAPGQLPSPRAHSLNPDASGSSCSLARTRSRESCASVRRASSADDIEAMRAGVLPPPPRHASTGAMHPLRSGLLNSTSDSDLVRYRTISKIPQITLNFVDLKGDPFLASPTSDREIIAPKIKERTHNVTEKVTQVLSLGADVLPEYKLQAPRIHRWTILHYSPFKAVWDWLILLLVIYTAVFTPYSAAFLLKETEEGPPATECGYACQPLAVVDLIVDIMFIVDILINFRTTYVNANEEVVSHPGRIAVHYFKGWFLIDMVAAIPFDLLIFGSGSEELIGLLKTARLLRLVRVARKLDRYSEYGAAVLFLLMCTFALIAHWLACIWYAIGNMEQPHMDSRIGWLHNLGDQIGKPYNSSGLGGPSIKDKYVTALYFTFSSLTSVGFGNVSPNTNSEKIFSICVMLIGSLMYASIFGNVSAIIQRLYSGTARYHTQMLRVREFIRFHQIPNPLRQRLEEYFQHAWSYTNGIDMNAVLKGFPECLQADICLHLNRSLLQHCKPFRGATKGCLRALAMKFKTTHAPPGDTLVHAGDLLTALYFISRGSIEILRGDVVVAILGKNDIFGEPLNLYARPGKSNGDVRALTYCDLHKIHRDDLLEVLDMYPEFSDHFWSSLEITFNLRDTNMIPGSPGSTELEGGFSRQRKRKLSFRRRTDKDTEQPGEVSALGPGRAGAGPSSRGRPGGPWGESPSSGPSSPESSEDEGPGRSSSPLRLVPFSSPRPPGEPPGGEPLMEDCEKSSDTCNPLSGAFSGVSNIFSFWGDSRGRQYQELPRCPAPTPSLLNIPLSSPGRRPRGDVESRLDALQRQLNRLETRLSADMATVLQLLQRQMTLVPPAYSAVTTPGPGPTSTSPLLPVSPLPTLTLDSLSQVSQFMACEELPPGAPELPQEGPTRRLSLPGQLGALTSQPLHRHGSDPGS
row,SMILES,"hERG current change (%, negative = inhibition) at 10uM"
1,CCC(C)NC(=O)CSc1nnc(-c2ccncc2)n1-c1ccc(OC)cc1 (centres unmarked),-0.947%
2,CC(=O)N1CCC2(CC1)CC(=O)c1cc(OCC(=O)N3CCN(C)CC3)ccc1O2,1.86%
3,O=C(NCCc1ccccc1)c1cccnc1,7.59%
4,O=S(=O)(Nc1ccc(-c2ccc3nncn3n2)cc1)c1cccc(F)c1,18.1%
5,COc1ccccc1NC(=O)c1cccc(S(=O)(=O)N2CCN(Cc3ccccc3)CC2)c1,-19.6%
6,CC(C)n1c(CN2CCN(C(=O)c3ccco3)CC2)nc2c1c(=O)n(C)c(=O)n2C,-7.57%
7,COC(=O)CN(C)C(=O)c1ccc(OC)c(OC2CCN(C(C)C)CC2)c1,13.1%
8,COc1ccc(-c2nc(CN3CCC(C(=O)N4CCOCC4)CC3)c(C)o2)cc1C,-6.98%
9,O=C(c1cccs1)N1CCN=C1SCc1ccccc1,7.77%
10,CCOC(=O)c1c(C)[nH]c(C(=O)N2CCc3cc(OC)c(OC)cc3C2)c1C,-12.3%
11,CCCCn1c(SCC(=O)N2CCC(C)CC2)nc2cc(S(N)(=O)=O)ccc21,-30.2%
12,C=CCNC(=O)c1onc(CSc2ccc(F)cc2)c1C(=O)NCCOC,-43%
13,COC(=O)c1ccc(C23CC4(C2)[C@H](CN(Cc2cccnc2)[C@@H]4c2ccccc2)C3c2ccccc2)cc1 (some centres unmarked),12.8%
14,O=C(NCc1cccnc1)/C(=C/c1ccc(-c2cccc(C(F)(F)F)c2)o1)NC(=O)c1ccccc1,-74.1%
15,CCN1CCN(C(=O)c2ccc(OC)c(S(=O)(=O)Nc3ccc(C)cc3)c2)CC1,-18.4%
16,O=C(CN1CCCCC1)N1CCCc2ccccc21.O=C(O)C(=O)O,2.82%
17,COc1ccc(OC)c(NC(=O)CCCNC(=O)c2ccc(Cl)cc2)c1,-9.27%
18,Cc1cc2c(c(=O)n1CCCn1ccnc1)C(c1ccco1)C(C#N)=C(N)O2 (centres unmarked),-3.23%
19,COC(=O)c1c(C(=O)OC)c(-c2ccc(F)cc2)n2c1CS(=O)C2 (centres unmarked),26.7%
20,Cc1cc(N)c2ccccc2n1,7.4%
21,COc1cccc(NC(=O)CCN2C(=O)c3ccccc3Sc3ncccc32)c1,12.7%
22,COc1cc2c(cc1NC(=O)COC(=O)CNS(=O)(=O)c1ccc(C)cc1)oc1ccccc12,1.63%
23,O=C(O)C1OC(C(=O)O)C2C1C(F)(F)C2(F)F (centres unmarked),14.3%
24,O=C(Nc1ccc(Cl)c(Cl)c1)N(CCCN1CCOCC1)Cc1cccs1,-78%
25,CC1(C)Cc2cccc(OCC(=O)N3CCN(S(=O)(=O)c4ccccc4F)CC3)c2O1,-14.6%
26,OC(CCCN1CCC(O)(c2ccc(Cl)cc2)CC1)c1ccc(F)cc1 (centres unmarked),-75.7%
27,CCC1CCCCN1Cc1ccc(CNC(=O)CCc2nnc3ccc(N4CCCCC4)nn23)o1 (centres unmarked),18.2%

row,SMILES,"hERG current change (%, negative = inhibition) at 10uM"
1,CCCCCCCCNC(=O)CCNC(=O)c1ccc(C(C)(C)C)cc1,8%
2,CC(C)c1nnc(NC(=O)CC(C)c2ccccc2)s1 (centres unmarked),1.39%
3,COc1ccc(OC2CCN(S(=O)(=O)c3ccc(C(C)=O)cc3)CC2)cc1,-19.7%
4,CCn1nnnc1NCc1ccc(N2CCCC2)cc1,3.6%
5,O=C(Nc1ccncc1)c1cccc(S(=O)(=O)N2CCN(c3ccc(F)cc3)CC2)c1,-82.9%
6,CCCCCCNC(=O)N[C@@H](C(=O)NCCC[C@H]1CN2C(=NC[C@@H]2Cc2ccccc2)N1CCc1cccc(OC)c1)C(C)C,-18.7%
7,COc1ccccc1OCC(O)Cn1c(=N)n(CCN2CCCCC2)c2ccccc21.Cl (centres unmarked),-65.4%
8,CCN(CC)CCOC(c1ccccc1)c1ccc(C)cc1.Cl (centres unmarked),-73%
9,Cn1c(=O)n(Cc2ccccc2)c(=O)c2c1nc1n2CCCN1CCc1ccccc1,-26%
10,CC(=O)c1cc(CN2CCC(n3nccc3NC(=O)c3ccccc3)CC2)cs1,-10.9%
11,Cc1sc2ncnc(NCC(C)(C)N3CCOCC3)c2c1C,-71.7%
12,O=C(c1cc2nc(-c3ccccc3)cc(-c3ccccc3)n2n1)N1CCC2(CC1)OCCO2,-49.4%
13,CC(C)(C)C(=O)NCCCNc1ccc([N+](=O)[O-])cc1,-24.7%
14,CC(C)(C)C(=O)NCCc1nc2ccccc2n1CC(=O)c1ccc(Cl)cc1,-33.2%
15,CN1C(=O)NC(c2ccc(O)cc2)C2=C1CN(c1cccc3ccccc13)C2=O (centres unmarked),-11.8%
16,COc1ccccc1NC(=O)CN1CCN(c2ccccc2)CC1,-12.7%
17,COc1cc(CCN2C(=O)c3cccc4cccc(c34)C2=O)c(S(=O)(=O)NCCO)cc1OC,-23.8%
18,COCc1ccc(CN2CCCC(CO)(Cc3cccc(OC)c3)C2)o1 (centres unmarked),-26.2%
19,Cl.N=c1n(CCN2CCCCC2)c2ccccc2n1CC(O)COc1ccccc1 (centres unmarked),-68.2%
20,O=C(Nc1nccs1)c1ccc(-c2ccc(Cl)cc2Cl)o1,25.5%
21,O=C(NCC1CCCCC1)C1(CC2CC(c3ccc(Cl)cc3)=NO2)CCNCC1 (centres unmarked),-71.6%
22,CCCCCC(=O)N/N=C/c1ccc(N(C)C)cc1,-19.2%
23,Cc1cc(C)cc(NC(=O)C(OC(=O)Cn2cnc3c2c(=O)n(C)c(=O)n3C)c2ccccc2)c1 (centres unmarked),-69.7%
24,Cc1ccc(-c2ccc(/C=C3\SC(N4CCOCC4)=NC3=O)o2)cc1,-64.8%
25,O=c1cc(CN2CCCCC2)nc(C2CC2)[nH]1,-2.2%
26,CCOc1cc(CNc2ccc3c(c2)OCCO3)cc(Br)c1OCC(N)=O,-17.6%
